# From PubChem BioAssay AID1918 (Vanderbilt High Throughput Screening Facility, 2009)
# In all, about 130,000 compounds went through this assay and about 2,500 (1.9%) were called active. This is one part of a sample in which actives are shown more often than they occur. A number with no mark means an inactive call.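 How the source made its calls: active means signal ratio slope over the read window, or its plate-corrected B-score, at least 3 SD from the plate mean, either direction; inactive means the rest.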
# Target: ATP-sensitive inward rectifier potassium channel 1 (Homo sapiens) (UniProt P48048)
# Sequence (P48048 whole entry, looked up): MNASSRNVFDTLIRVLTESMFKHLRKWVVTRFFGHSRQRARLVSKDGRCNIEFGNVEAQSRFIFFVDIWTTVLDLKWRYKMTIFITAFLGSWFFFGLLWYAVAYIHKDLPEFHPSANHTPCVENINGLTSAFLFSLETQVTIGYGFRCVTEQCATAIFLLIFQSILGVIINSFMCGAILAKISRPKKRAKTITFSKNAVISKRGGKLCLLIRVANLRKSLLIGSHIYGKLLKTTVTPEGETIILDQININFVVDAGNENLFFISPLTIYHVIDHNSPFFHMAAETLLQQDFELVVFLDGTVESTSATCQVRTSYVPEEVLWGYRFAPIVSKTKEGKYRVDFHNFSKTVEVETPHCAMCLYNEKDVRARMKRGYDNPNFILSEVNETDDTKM
# Assay: Kir1.1 channel activity modulation, library screen – cell-based, thallium flux, MLSMR library, primary screen (AID 1918);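 further: B-score of the F/F0 ratio slope over 7 to 12 s after thallium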
# Details: Tet-inducible ROMK, thallium flux fluorescence; at 10 µM; actives lie on both sides
row,Structure (SMILES),B-score
1,O=C(/C=C/c1ccccc1[N+](=O)[O-])OC1CCCCC1=O (configuration not stated),0.69
2,COc1ccc(N(CC(=O)Nc2ccc(C)cc2C)S(=O)(=O)c2ccccc2[N+](=O)[O-])c(OC)c1,-0.208
3,O=C(CN1C(=O)NC(Cc2ccccc2)(Cc2ccccc2)C1=O)NCC1CCCCC1,-4.09 (active)
4,O=C(Cn1ncc(N2CCCC2)c(Br)c1=O)c1ccc(Cl)cc1,-0.342
5,CN(Cc1ccccc1)Cc1ccccc1F,0.0291
6,Cc1ccc(N2C(=O)SC(N(CC(=O)O)c3ccc(C)cc3)C2=O)cc1 (configuration not stated),0.244
7,Cc1[nH]n(-c2ccc(Cl)cc2)c(=O)c1/C=N/n1c(C)nc2ccccc2c1=O,-0.843
8,Cc1noc(COc2ccccc2OCC(O)CNC(C)(C)C)n1 (configuration not stated),-0.0138
9,CN1CCN(CC(=O)Nc2cccc([N+](=O)[O-])c2)CC1,0.51
10,Cc1ccc(N2C(=O)CC(Nc3cccc4ccccc34)C2=O)cc1 (configuration not stated),-0.14
11,O=C(CCN1CCc2ccccc2C(O)(c2ccccc2)C1)c1ccc2c(c1)OCCO2 (configuration not stated),-3.53 (active)
12,CCC1CCCCN1S(=O)(=O)Cc1ccccc1Cl (configuration not stated),-1.11
13,Cc1cccc(N2CCN(C(c3ccc(N(C)C)cc3)c3nnnn3C(C)(C)C)CC2)c1C (configuration not stated),-2.94 (active)
14,Fc1cccc(CSc2nnc3ccc(-c4ccncc4)nn23)c1,1.92
15,O=C(Nc1ccc(N2C(=O)c3cccc4cccc(c34)C2=O)cc1)c1ccc(N2CCCCC2)c([N+](=O)[O-])c1,-0.618
16,O=C(Cn1nc(CNc2ccc(Cl)cc2)[n+]2c1CCCCC2)c1ccc(Cl)cc1,-3.24 (active)
17,Cc1cccc(C(=O)Nc2ccccc2C(=O)NCc2cccnc2)c1,-0.294
18,Cc1cccn2c(=O)c3cc(C#N)c(=O)n(CCCN4CCOCC4)c3nc12,0.896
19,COC(=O)CNc1nc(Cl)nc(N2CCC(C)CC2)n1,-0.416
20,COc1ccc(C(=O)NC2CCN(C(=S)Nc3ccccc3)CC2)cc1,0.59
21,CC12CN(Cc3ccccc3)CC(C)(CN(Cc3ccccc3)C1)C2=NO,-3.21 (active)
22,CC(=O)Nc1cccc(OCC(=O)/C=C2\N(C)c3ccccc3C2(C)C)c1,-3.01 (active)
23,Cc1cc(=O)[nH]c2nnnn12,-0.253
24,CN(/C(=N/S(=O)(=O)c1cccs1)c1ccccc1)c1ccc(O)cc1,0.111
25,CCOC(=O)C1=C(CSc2nccn2C)NC(=O)NC1c1ccc(OC)cc1 (configuration not stated),0.553

row,Structure (SMILES),B-score
1,COc1ccc(-c2onc(C)c2-c2ccc3c(c2)OCCO3)c(O)c1,-0.0517
2,CCOC(=O)C1CCN(S(=O)(=O)c2cc(F)ccc2OC)CC1,-0.346
3,OCC1(Cc2ccccc2)CCN(Cc2cc3ccccc3o2)CC1,-2.42
4,CC(C)C(c1nnnn1C(C)(C)C)N1CCN(Cc2cccnc2)CC1 (configuration not stated),1.58
5,COc1ccc(N=Cc2c(O)[nH]c3ccccc23)cc1OC,2.81 (active)
6,CCOC(=O)N1CCN(C(=O)c2ccccc2N(Cc2ccccc2)S(=O)(=O)c2ccc(OC)cc2)CC1,2.44
7,Cc1ccc(CNC(=O)C2CC(=O)N(C3CCCCCCC3)C2)cc1 (configuration not stated),-2.38 (active)
8,CCN(CCn1cccn1)Cc1cn[nH]c1-c1ccc(OC)cc1F,0.488
9,O=C(C1CCCN1S(=O)(=O)c1ccc(Br)cc1)N1CCOCC1 (configuration not stated),-0.207
10,O=C(Nc1ccncc1)c1ccccc1[N+](=O)[O-],-0.131
11,CCN(CC)C(=O)CN(c1cccc(OC)c1)S(=O)(=O)c1ccc(C)cc1,0.523
12,CCOC(=O)C1=C(C)N=c2s/c(=C\C(=O)OC)c(=O)n2C1c1ccc(OC)cc1 (configuration not stated),-6.39 (active)
13,Cc1ccc(C(=O)N2CCN(S(=O)(=O)N3CCOCC3)CC2)cc1,-0.0164
14,CCC(C)(C)NC(=O)C(c1ccccn1)N(C(=O)c1csnn1)c1ccccc1 (configuration not stated),0.633
15,N#C/C(=C\C1=C(N2CCOCC2)C(=C\c2ccccc2)/CC1)C(=O)Nc1ccccc1F,-3.73 (active)
16,CC(=O)Oc1ccc(C)cc1N1C(=O)c2ccc(C(=O)O)cc2C1=O,0.575
17,CC(=O)Nc1ccc(NC(=O)CSc2nnc(COc3ccccc3C)n2CC2CCCO2)cc1 (configuration not stated),-0.134
18,COC(=O)C1=CN(C)C=C(C(=O)OC)C1c1ccc(Cl)cc1Cl,0.118
19,O=C(Nc1ccc(N2CCOCC2)cc1)c1ccc(-c2ccccc2[N+](=O)[O-])o1,3.49 (active)
20,CSc1cccc(NC(=S)N(Cc2ccccc2)Cc2ccccn2)c1,-1.37 (active)
21,Cc1ccc(C)c(-n2cc(CN3CCN(C(=O)c4ncn[nH]4)CC3)c(-c3ccccc3)n2)c1,-0.754
22,O=C(O)c1ccc(NC(=O)c2cccs2)cc1,-0.729
23,COC(=O)Cn1cc(C(=O)c2cccs2)c2ccccc21,0.201
24,Cc1cccc(NC(=O)c2ccc3nsnc3c2)c1C,0.488
25,C/C(=N\Nc1nc(N2CCOCC2)nc(N2CCOCC2)n1)c1ccc([N+](=O)[O-])cc1,0.473

row,Structure (SMILES),B-score
1,Cc1ccc2c(c1)C(O)(CC(=O)c1cccc(-n3cccc3)c1)C(=O)N2 (configuration not stated),0.00843
2,CC(C)N1CCC(=NNc2ccc([N+](=O)[O-])cc2S(=O)(=O)N2CCOCC2)CC1,-0.739
3,CC(C)OCCCNc1ncnc2c1[nH]c1ccc(F)cc12,-2.49
4,COc1ccc(-c2[nH]ncc2CN(C)Cc2cc(C)[nH]n2)c(F)c1,0.139
5,Cc1cc(/C=C2/C(=N)N3C(=NC2=O)SN=C3S(C)(=O)=O)c(C)n1-c1ccccc1,1.2 (active)
6,CCNC(=O)COC(=O)/C=C/c1c(C)nn(Cc2cccc(OC)c2)c1Cl,-0.509
7,Nc1ncnc(Nc2cccc(Cl)c2Cl)n1,-0.357
8,NS(=O)(=O)c1ccc(CCNC(=O)c2ccc([N+](=O)[O-])cc2[N+](=O)[O-])cc1,0.546
9,CCOC(=O)C1(CC2CCCCO2)CCN(Cc2nc(-c3cccs3)oc2C)CC1 (configuration not stated),-0.7
10,CCCOc1ccc(C(=O)NCCc2ccccc2)cc1,0.056
11,COc1ccc(N2CCN(C(=O)C3CCN(S(=O)(=O)c4ccc(C)cc4)CC3)CC2)cc1,0.00237
12,c1ccc2c(c1)CSc1sccc1C2=C1CCNCC1,-2.98 (active)
13,CCn1cc(C(=O)Nc2cc(C)ccc2C)c(=O)c2ccc(C)nc21,0.0033
14,CCOc1ccc2nc(N3CCCN(C(=O)Nc4ccccc4C)CC3)c(C#N)cc2c1,-5.81 (active)
15,O=C(Nc1ncccn1)c1cccs1,0.282
16,O=C(Nc1ccccc1)N1CCN(Cc2ccccc2)CC1,-0.796
17,C(=N\N1CCN(c2ccccn2)CC1)/C1=C(N2CCOCC2)C(=C/c2ccccc2)/CC1,-0.00313
18,O=C(NC(=O)N1CCOCC1)c1ccccc1,0.751
19,N=c1n(CCc2ccccc2)c2ccccc2n1Cc1ccccc1F,-3.48 (active)
20,CCCC(c1nnnn1C(C)(C)C)N1CCN(Cc2ccccc2)CC1 (configuration not stated),-13.3 (active)
21,O=c1[nH]c(CSc2ccccc2)nc2c1oc1ccccc12,0.176
22,CCOc1cc(/C=C(/C#N)c2ccc(Cl)cc2)cc(Cl)c1OCC(=O)O,1.07
23,CC(=O)Nc1nc2ccccc2n1Cc1ccc(C)cc1,-0.122
24,COc1cc2c(cc1O)C(SC)=NC(C)(C)C2,-6.55 (active)
25,Cc1ccc(N(CC(O)CN2CCCC2)S(=O)(=O)c2ccccc2)cc1 (configuration not stated),-0.891

row,Structure (SMILES),B-score
1,CCOc1cccc(C(=O)Nc2nnc(-c3cccs3)s2)c1,1.45
2,CC(Oc1ccc2ccccc2c1)C(=O)NNC(=S)NC(=O)c1ccco1 (configuration not stated),2.32
3,CN(C)c1ccc(/C=C/C(=O)c2ccc(C(C)(C)C)cc2)cc1[N+](=O)[O-],-0.617
4,COc1ccc(Br)cc1/C=N/NC(=O)c1cccc(S(=O)(=O)N2CCOCC2)c1,-0.0649
5,Cc1ccc(CNC(=O)C2CCCN(S(C)(=O)=O)C2)cc1 (configuration not stated),0.0583
6,COc1ccc(CC(=O)N[C@@H](CCSC)c2nc3ccccc3[nH]2)cc1,-1.58
7,Cc1ccc(C(=O)N2CCCC(c3ccccc3)=N2)cc1,-0.95
8,O=C(Nc1ccccc1F)c1ccccc1-c1ccc(C(F)(F)F)cc1,0.0696
9,Cc1cc(C)n(CC(=O)Nc2ccc([N+](=O)[O-])cc2)n1,0.748
10,CN(C)S(=O)(=O)c1cccc(NC(=O)COC(=O)/C=C/c2cccs2)c1,0.12
11,CS(=O)(=O)c1ccc(Cl)c(NC(=O)Nc2ccccc2)c1,-8.31 (active)
12,COCCNC(=O)/C(C#N)=C/c1nc(N(C)C)n(-c2ccc(F)cc2)c1Cl,-0.0358
13,COc1ccc(CCNC(=O)COC(=O)Cc2cc(OC)c(OC)c(OC)c2)cc1,0.986
14,COc1ccc(CC(=O)NC(C)CCc2ccccc2)cc1 (configuration not stated),-0.201
15,CCN1CCC2(CCN(Cc3cn[nH]c3-c3ccc(OC)c(F)c3)C2)C1 (configuration not stated),0.101
16,Cc1[nH]c2ccccc2c1/C=C(/C#N)C(=O)NC(C)C,0.27
17,C=CCn1c(-c2sc(-c3ccccc3)nc2C)n[nH]c1=S,-0.143
18,CCn1cc(CN2CCCC(CNS(=O)(=O)Cc3ccccc3)C2)cn1 (configuration not stated),-1.12
19,COc1ccc(CCNC(=O)COC(=O)/C=C/c2cccs2)cc1OC,-0.931
20,CCn1c(=N)c(C(=O)NCCCOC)cc2c(=O)n3cccc(C)c3nc21,-1.26
21,O=C(COC(=O)c1cnccn1)Nc1cccc2ccccc12,0.345
22,COc1ccc(N2CCN(C(=O)COc3ccc4c(C)cc(=O)oc4c3)CC2)cc1,-0.589
